# Experimental data reported in the supplement of paper PMC9694430.
# Key:
# Assay in all cases: thermal shift delta Tm vs DMSO control; higher = stronger stabilization (binding)
# Settings in all cases: 12.5 µM; protein concentration 2 µM
# LOC_OS04G57630-cb004 = system: LOC_OS04G57630-cb004
# Procedure, shortened: (§1)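 Rice kinase domain constructs, made in E. coli and purified, were placed in 96-well plates at 2 μM in 19.5 μl of 100 mM potassium phosphate pH 7.5, 150 mM NaCl, 10% glycerol and 5 × SYPRO Orange, with compound in DMSO. A temperature ramp from 25°C to 95°C at 0.05°C/s was used for differential scanning fluorimetry. The melting temperature shift is a triplicate mean compared with DMSO-only protein, derived from Boltzmann fits.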
# LOC_OS05G07850-cb002 = system: LOC_OS05G07850-cb002
# Procedure, shortened: as §1
# LOC_OS05G16824-cb004 = system: LOC_OS05G16824-cb004
# Procedure, shortened: as §1
# LOC_OS05G28520-cb001 = system: LOC_OS05G28520-cb001
# Procedure, shortened: as §1
# LOC_OS05G30820-cb001 = system: LOC_OS05G30820-cb001
# Procedure, shortened: as §1
# LOC_OS05G43570-cb004 = system: LOC_OS05G43570-cb004
# Procedure, shortened: as §1
# LOC_OS06G16330-cb003 = system: LOC_OS06G16330-cb003
# Procedure, shortened: as §1
# LOC_OS06G22820-cb001 = system: T1, LOC_OS06G22820-cb001
# T1 sequence (whole entry): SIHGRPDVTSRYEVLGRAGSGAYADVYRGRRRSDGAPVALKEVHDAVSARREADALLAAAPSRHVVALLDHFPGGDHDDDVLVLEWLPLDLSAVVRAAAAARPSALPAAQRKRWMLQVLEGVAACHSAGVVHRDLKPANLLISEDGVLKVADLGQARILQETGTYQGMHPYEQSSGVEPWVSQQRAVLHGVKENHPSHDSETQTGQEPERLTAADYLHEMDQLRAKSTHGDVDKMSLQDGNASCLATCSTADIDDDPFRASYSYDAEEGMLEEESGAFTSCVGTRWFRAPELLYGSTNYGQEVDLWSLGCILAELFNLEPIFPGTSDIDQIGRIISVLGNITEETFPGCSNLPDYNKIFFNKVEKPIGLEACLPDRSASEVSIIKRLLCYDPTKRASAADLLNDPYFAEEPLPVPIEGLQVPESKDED
# Procedure, shortened: as §1
# LOC_OS07G06570-cb004 = system: LOC_OS07G06570-cb004
# Procedure, shortened: as §1
# LOC_OS07G07230-cb001 = system: LOC_OS07G07230-cb001
# Procedure, shortened: as §1
# 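Note: purified Escherichia coli-expressed rice kinase domain construct.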
# Chain of LOC_OS06G16330-cb003 (as listed by the source): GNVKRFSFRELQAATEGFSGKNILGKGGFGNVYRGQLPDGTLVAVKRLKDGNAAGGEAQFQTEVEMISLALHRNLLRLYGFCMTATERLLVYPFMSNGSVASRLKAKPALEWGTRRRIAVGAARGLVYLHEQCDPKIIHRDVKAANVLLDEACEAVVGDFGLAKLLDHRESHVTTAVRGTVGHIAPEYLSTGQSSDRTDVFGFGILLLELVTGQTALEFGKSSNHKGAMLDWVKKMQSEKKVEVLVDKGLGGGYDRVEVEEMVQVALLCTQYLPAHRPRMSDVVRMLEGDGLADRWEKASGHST
Compound,thermal shift delta Tm (LOC_OS04G57630-cb004) [°C],thermal shift delta Tm (LOC_OS05G07850-cb002) [°C],thermal shift delta Tm (LOC_OS05G16824-cb004) [°C],thermal shift delta Tm (LOC_OS05G28520-cb001) [°C],thermal shift delta Tm (LOC_OS05G30820-cb001) [°C],thermal shift delta Tm (LOC_OS05G43570-cb004) [°C],thermal shift delta Tm (LOC_OS06G16330-cb003) [°C],thermal shift delta Tm (LOC_OS06G22820-cb001) [°C],thermal shift delta Tm (LOC_OS07G06570-cb004) [°C],thermal shift delta Tm (LOC_OS07G07230-cb001) [°C]
CCOc1cc2ncc(C#N)c(Nc3ccc(F)c(Cl)c3)c2cc1NC(=O)/C=C/CN(C)C [Pelitinib (EKB-569)],0.32,2.2,-1.87,-0.33,0.56,0.2,2.16,0.39,0.65,0.56
Cn1c2ccccc2c2c3c(c4c5ccccc5n(CCC#N)c4c21)CNC3=O,0.32,14.2,7.06,1.51,1.15,1.86,7.19,1.21,-0.17,1.18
CC(C)(O)CNc1ncc(-c2ccnc(Nc3ccnc(Cl)c3)n2)c(CC2CC2)n1,0.07,7.44,0.09,0.75,0.41,0.5,4.77,0.62,0.78,0.71
CN1CCC(CNc2ccc3ncc(-c4cccc(OC(F)(F)F)c4)n3n2)CC1 [SGI-1776 free base],1.46,12,3.25,0.98,0.86,0.36,3.37,0.41,0.32,0.72
C=CC(=O)Nc1cccc(Oc2nc(Nc3ccc(N4CCN(C)CC4)cc3OC)ncc2Cl)c1,-0.7,8.75,-3.25,0.26,0.41,0.58,-0.17,0.37,0.31,0.24
CC1(C)C=Cc2c(ccc3c2OC[C@@H](c2ccc(O)cc2O)C3)O1 [Glabridin],0.75,1.39,7.49,0.24,-0.16,0.51,0.92,0.89,0.51,-0.99
CC(C)c1cnn2c(NCc3ccccc3-n3cccn3)nc(OC3CCCNC3)nc12 (stereo not given),0.19,0.48,1.46,0.66,0.31,0.57,0.17,1.22,0.4,-0.33
Cc1cc(Nc2nc(N[C@@H](C)c3ccc(F)cc3)c(C#N)cc2F)n[nH]1,0.47,11.9,8.62,-0.1,1.2,0.67,8.11,-0.41,0.19,0.12
CN(C)C/C=C/C(=O)Nc1cc2c(Nc3ccc(F)c(Cl)c3)ncnc2cc1O[C@H]1CCOC1 [Afatinib (BIBW2992) Dimaleate],1.02,7.65,-0.29,0.44,0.24,0.46,2.05,0.61,1.27,0.08
CCc1cccc(CC)c1NC(=O)N1Cc2[nH]nc(NC(=O)c3ccc(N4CCN(C)CC4)cc3)c2C1,0.89,5.74,1.16,0.11,0.78,0.47,2.93,1.47,1.26,0.12
O=C(NCc1ccccc1)c1csc(Nc2ccncn2)n1 [Thiazovivin],0.16,2.6,-1.42,0.2,0.36,1.22,0.41,0.56,0.66,-0.04
O=C1NC(=O)C(c2cnc3ccccn23)=C1c1cn2c3c(cc(F)cc13)CN(C(=O)N1CCCCC1)CC2,0.36,5.85,3.38,1.1,0.39,0.48,-0.6,1.42,2.11,0.29
CNC(=O)c1ccccc1Nc1cc(Nc2ccc(N3CCOCC3)cc2OC)ncc1C(F)(F)F,3.79,7.4,9.96,1.03,3.54,0.9,6.99,0.82,1.56,0.72
NC(=O)c1ccc2nc(-c3ccc(Oc4ccc(Cl)cc4)cc3)[nH]c2c1 [Chk2 Inhibitor II (BML-277)],-0.02,3.29,2.79,0.29,-0.18,0.06,0.28,0.74,-0.16,-0.75
CCCCNc1ncc2c(-c3ccc(CN4CCN(C)CC4)cc3)cn([C@H]3CC[C@H](O)CC3)c2n1,6.55,11.9,15.5,0.68,1.96,0.44,13.5,0.17,0.92,-0.01
FC(F)(F)c1ccc(/C=C/c2nc(COc3ccc(CCCCn4ccnn4)cc3)co2)cc1 [Mubritinib (TAK 165)],0.31,0.65,-1.49,0.05,0.57,0.39,-0.19,0.32,0.47,-1.09
CNc1nc(-c2ccc3c(N)n[nH]c3c2)cc(N2C[C@@H](C(=O)NC3CCCCC3)CC[C@H]2C)n1,0.37,2.19,-1.52,0.81,0.31,0.65,0.1,0.79,1.92,0.33
CCCCNc1ncc(C(=O)NCc2ccc(-n3ccnc3)cc2)c(NC2CCC(O)CC2)n1 (stereo not given),3.08,11,8.45,0.43,1,0.57,11.2,0.49,1.44,0.57
O=C(/C=C/c1ccc2ccccc2n1)c1ccncc1,3.08,9.31,4.2,0.46,0.47,0.37,1.41,0.76,0.69,0.31
CS(=O)(=O)CCNCc1ccc(-c2ccc3ncnc(Nc4ccc(OCc5cccc(F)c5)c(Cl)c4)c3c2)o1 [Lapatinib],0.95,5.03,-0.92,0.22,0.61,1.4,0.59,1.74,2.3,-0.12
